Laboratory results from PubChem BioAssay AID743130 (Broad Institute, 2013).
Activity calls are given as the source filed them.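 The calls were made as follows: active = fitted curve rises past 20% activation at a concentration no higher than the top valid tested dose; inactive = activity opposite to the expected signal increase, and the rest.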

Assay: Rlm1 cell wall stress reporter activators, dose response, S. cerevisiae reporter strain, C. neoformans project, dry powder (AID 743130)
Details: S. cerevisiae Rlm1-lacZ reporter, luminescence, 4 h, hits give high values; at 35 µM unless noted

Maximal activation, inactive:
COC(=O)C1=C(C)N(Cc2ccc(Br)cc2)C(=S)NC1c1ccc(OC)cc1 (centres undefined) 5.5% [at 0.26 µM]
Cc1ccc2c(c1)[nH]c(=S)n2CCOc1ccccc1 1.98%
CCOC(=O)c1c(-c2ccc(-c3ccccc3)cc2)csc1NC(=O)CNCCN(C)C -12.6%
Cc1ccc(OCCn2c(=S)[nH]c3ccccc32)cc1 -4.62%
S=c1[nH]c2cccc(Cl)c2n1CCOc1ccccc1 -2.44%
CCOC(=O)c1c(-c2ccc(F)cc2)csc1NC(=O)CN1CCN(C)CC1 8.68% [at 16 µM]
Cc1ccc(C(C)C)c(OCCn2c(=S)[nH]c3ccccc32)c1 -8.35% [at 0.5 µM]
CCOC(=O)c1c(-c2ccc(C(C)(C)C)cc2)csc1NC(=O)CN1CCN(C)CC1 6.67% [at 16 µM]
CCOC(=O)c1c(-c2ccc(F)cc2)csc1NC(=O)CN1CCN(CC)CC1 7.91% [at 1 µM]
Fc1ccccc1OCCn1c(=S)[nH]c2ccccc21 -3.96%
CCOc1ccc(OCCn2c(=S)[nH]c3ccccc32)cc1 -9.4% [at 0.26 µM]
Cc1ccccc1OCCn1c(=S)[nH]c2ccccc21 -3.77% [at 1 µM]
CCOC(=O)c1c(-c2ccc(OC)cc2)csc1NC(=O)CN(C)CC(=O)N(C)C -2.31% [at 4.2 µM]
c1ccc(OCCn2cnc3ccccc32)cc1 -5.78% [at 1 µM]
